AID504770 = growth inhibitors of E. coli YBA685 in a screen for V. cholerae RctB (chromosome II replication) inhibitors. AID 504770. E. coli YBA685 rctB-dependent plasmid, OD600 growth, 3 h; hits give low values. 130,000 compounds, 0.27% hits. z-score (test concentration not listed); in the data active = z-score below about -2, passing the limit was not always enough
Mtb MbtI inh = MbtI salicylate synthase inhibition. purified MbtI enzyme, fluorescence intensity read-out. inhibition, % (no concentration beside the values). 100,000 compounds, 0.89% hits. AID 493033; in the data active = inhibition mostly above about 56%, no sharp cut-off; inactive = mostly below about 77%
Polio RdRp inh = inhibitors of poliovirus RNA polymerase binding and polymerization; P03300; poliovirus polymerase elongation, fluorescence polarization; hits give low values; % elongation, % (compound at 16.7 µg/mL); 150,000 compounds, 0.66% hits; AID 588519; in the data active = % elongation below about 90%
MenB inh = inhibitors of Mycobacterium tuberculosis MenB enzyme. inhibition, % (no concentration beside the values). 100,000 compounds, 0.43% hits. MenB enzyme assay, absorbance read-out. P9WNP5; in the data active = inhibition above about 21%, passing the limit was not always enough
Target sequence (P9WNP5 whole entry, looked up): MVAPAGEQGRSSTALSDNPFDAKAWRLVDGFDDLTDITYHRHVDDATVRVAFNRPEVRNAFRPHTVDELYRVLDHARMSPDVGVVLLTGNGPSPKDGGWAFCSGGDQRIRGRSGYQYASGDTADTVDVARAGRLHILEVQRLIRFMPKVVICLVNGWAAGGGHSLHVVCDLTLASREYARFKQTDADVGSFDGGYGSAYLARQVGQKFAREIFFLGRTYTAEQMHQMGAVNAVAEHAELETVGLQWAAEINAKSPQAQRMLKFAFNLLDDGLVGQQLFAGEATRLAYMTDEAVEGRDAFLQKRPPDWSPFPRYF
The depositor's hits bear a star; i = inactive; . = no result shown. Shown are actives, neighbours in structure and some others; about 1.5% of the full set was active somewhere.

SMILES	AID504770	Mtb MbtI inh	Polio RdRp inh	MenB inh
COc1ccc(CN2CCN(C(=O)C3CCN(S(=O)(=O)c4cnc[nH]4)CC3)CC2)c(OC)c1OC	-0.7	-4	100	-23
CC(=O)c1ccc(NC(=O)C2=CC(c3ccc(C)cc3)=NS(=O)(=O)N2C)cc1	.	.	8.0*	.
CC(C)CNC(=O)c1ccc2c(c1)[nH]c(=O)n2C(C)C	-0.55	31	102	1
O=C(Cn1cnc2ccccc2c1=O)N1CCc2ccccc21	0.65	-30	106	8
O=C(O)C1CN=C(c2ccccc2)N1 (configuration not stated)	1.2	-3	.	.
Cn1c(SCC(=O)N(c2ccccc2)C2CCCCC2)nc2cc(S(N)(=O)=O)ccc21	-0.3	17	79*	6
Cc1ccc(-c2nnc(SCCC(=O)N3CCOCC3)o2)cc1	-0.2	10	99	28*
O=C(CN1CCN(c2ccc(C(F)(F)F)cn2)CC1)NC1CCCc2ccccc21 (configuration not stated)	-0.75	2	103	-7
Cc1ccc(C)n1-c1cc(Cl)ccc1C(=O)O	1.1	25	84*	-6
S=C(Nc1ccc2nsnc2c1)N1CCCC1	0.1	-12	89*	-4
CC(C)c1nc(=S)c2ccccc2[nH]1	-1.1	86	103	-56
CC(C)n1nnnc1SCC(=O)c1ccc(F)cc1	-0.3	0	101	28*
N#CC(C#N)=Cc1ccc(OC(=O)c2ccccn2)cc1	-0.85	34	87*	-163
CC(NS(=O)(=O)c1ccccc1)C(=O)Nc1ccccc1F (configuration not stated)	-0.65	3	100	0
CC1=NN(c2ccccc2)C(=O)/C1=C1/C(=O)N(c2ccccc2)N=C1C	0.3	9	57*	-11
O=C(COC(=O)/C=C/c1ccccc1)Nc1c(F)cccc1F	0.3	0	104	.
CCCc1nn2c(=O)cc(COc3ccc(NC(=O)C(C)C)cc3)nc2s1	-0.85	3	99	22
CCN(CC)C(=O)COc1ccccc1C(=O)NCc1ccccc1	-0.45	-6	102	27*
CCOC(=O)c1c(NC(=O)C(C)Sc2nnc(CNC(=O)c3ccco3)n2-c2cc(C)ccc2C)sc2c1CCC2 (configuration not stated)	0.05	-6	101	-4
NC1=NC(=O)C(C(=O)NC2(C(F)(F)F)Oc3cc(Cl)c(Cl)cc3O2)S1 (configuration not stated)	0.25	92*	105	0
CCCCn1cnc2cc(NCc3ccc(C)cc3)ccc21	-0.1	108	97	-25
CC(CO)(CO)NC(=S)Nc1ccc(F)c(Cl)c1	0.25	55*	107	0
Cc1ccc2oc(=O)n(CC(=O)C(C)(C)C)c2c1	-2.1*	.	.	.
O=c1[nH]c2ccccc2[nH]1	-0.3	-1	94	8
O=C(N[C@@H](Cc1ccccc1)C(=O)OCc1ccccc1)c1ccco1	0.2	-8	80*	-11
SMILES	AID504770	Mtb MbtI inh	Polio RdRp inh	MenB inh
Fc1ccccc1-c1nnc2ccc(C(F)(F)F)cn12	0.95	.	16*	14
O=C1Cc2ccccc2C(=O)N1n1cnnc1	-1.4	-9	95	.
O=C(COCc1cc(-c2cccs2)on1)NC1CCCc2ccccc21 (configuration not stated)	-0.95	6	101	3
O=C(CSc1ccc2ccccc2c1)NCCc1ccc(O)c(O)c1	-0.3	93*	100	.
CC(=O)Nc1ccc(C(=S)NCCCO)cc1	-1.1	85	77*	-7
O=C(Oc1nsnc1N1CCOCC1)N1CCCCC1	0.75	7	101	8
O=C(COC(=O)c1ccco1)NCC1CCCO1 (configuration not stated)	0	-3	99	35*
O=C(Cn1cnc2ccccc21)NC1CCCC1	1.1	5	101	33*
CCOC(=O)c1ccc(-n2c(N)c(C(=O)NCC3CCCO3)sc2=S)cc1 (configuration not stated)	-0.6	92*	96	-13
C=CCN(CC=C)CC(O)Cn1c2c(c3ccccc31)CCN(C)C2=O (configuration not stated)	1.9	.	.	.
CN(C(=O)CSc1nncn2c1cc1sccc12)c1ccccc1	-0.5	6	98	33*
CC(C)N(C(=O)CSCc1ccc(Cl)cc1)c1ccccc1	0.1	-1	102	.
CC(c1ccccc1)N1CC(O)=C(c2nc3ccccc3[nH]2)C1=N (configuration not stated)	-0.25	-10	105	-14
CC(C)(C)c1ccc(-c2nnc(-c3ccc(N4CCOCC4)cc3)o2)cc1	0.65	i	101	35*
Cc1cc(C)cc(-n2ccnc(NCc3ccc4c(c3)OCO4)c2=O)c1	0.9	-134	101	-4
Cc1cc(OC(=O)/C=C/c2ccc(F)cc2)cc(=O)o1	-0.6	62	84*	-38
CSc1ccccc1C(=O)NCCN1CCOCC1	-0.05	-57	105	-10
CCC(=O)N(c1n[nH]c(=S)s1)C1CC1	-0.65	91*	.	-13
Cc1cccc(OCCCC(=O)O)c1	1.1	-1	101	.
O=C(CSc1c(-c2ccccc2)c2cc(Cl)ccc2[nH]c1=O)N1CCCCC1	1.3	-3	.	.
O=C(CSc1nc2ccccc2c(=O)[nH]1)c1ccc(-c2ccccc2)cc1	0.45	1	104	0
O=c1[nH]c(SCc2ccccc2)nc2ccccc12	0.5	40	.	.
CCN(CC)C(C)C#Cc1ccccc1 (configuration not stated)	-0.2	-12	100	5
Cc1cc(-c2c(O)c3ccccc3n(C)c2=O)no1	1.6	.	101	-15
CCc1ccc(S(=O)(=O)c2nnn3c2nc(NCc2cccc(OC)c2)c2cc(Cl)ccc23)cc1	.	.	89*	.
SMILES	AID504770	Mtb MbtI inh	Polio RdRp inh	MenB inh
N#Cc1c(N)sn(-c2ccccc2)c1=S	-0.35	94*	79*	-5
CCc1nc2ccc(NC(C)=O)cc2c(=O)n1Cc1ccccc1	-0.3	4	104	-18
Cc1ccc(O)c(C(=O)c2cnn3c(N)nnc3c2)c1	1.8	-5	64*	-3
Cc1ccc(NC(=O)c2cc3c(Cl)nc4ccc(C)cc4c3s2)c(Cl)c1	.	.	63*	.
CCN(CC)C(=O)CSc1nnc(-c2ccco2)n1CC1CCCO1 (configuration not stated)	0.45	6	99	-21
CCOc1ccc(NC(=O)c2c(NC(=O)c3ccncc3)sc3c2CCC(C(C)(C)C)C3)cc1 (configuration not stated)	.	.	83*	.
Cc1ccc2nc(SCC(=O)N3CCCCC3)c(C#N)cc2c1	1.1	0	102	41*
c1ccc(Nc2nc3c(ccc4ccccc43)s2)cc1	-0.55	.	83*	-19
CC1CC(=O)C2=C(O1)c1c(ccc3ncccc13)NC2c1ccc(Cl)cc1Cl (configuration not stated)	-1.1	-35	.	.
CCCCN(CC)C(=O)Cn1ncc2c([nH]c3ccc(C)cc32)c1=O	0.55	124	104	-5
Cc1ccc(C=C2C(=O)NC(=O)NC2=O)cc1	-4.7*	22	99	-54
COC(=O)c1cccc(N2C(=O)C3C4C=CC(C)(O4)C3C2=O)c1 (configuration not stated)	-0.65	99*	101	-5
O=C1C=CC(=O)C(Sc2nnnn2-c2ccccc2)=C1	-0.7	102*	99	-3
O=C(N1CCOCC1)N1CCN(c2ccccc2F)CC1	0.05	2	102	-14
CCN(CC)c1ccc(NS(=O)(=O)c2cc3[nH]c(=O)c(=O)[nH]c3cc2C)c(C)c1	.	.	85*	.
O=C1C(Sc2ccccc2)=C/C(=N/S(=O)(=O)c2cccs2)c2ccccc21	0.05	92	92	-5
O=C(N1CCOCC1)N1CCN(c2ccccc2)CC1	-0.2	2	99	36*
FC(F)(F)c1ccnc(=S)[nH]1	-1.3	49	101	-4
O=c1cc(CNC2CCCCC2)c2ccccc2[nH]1	0.4	72	99	30*
